Results on 55 compounds are retold here after PubChem BioAssay AID602125 (The Scripps Research Institute Molecular Screening Center, 2011).

The structures appear in SMILES notation. The whole screen tested about 1,300 compounds, of which about 110 (8.5%) were called active. No stated cut-off is given here; in the data, active means inhibition above about 6.5%; inactive means the rest. These entries were drawn from the full list.

The test is described as follows: quenching of GFP signal – biochemical, fluorescence, artefact control for Rin1-Abl interaction inhibitor project (AID 602125).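 Further: ABL1-eGFP fusion protein alone without its partner RIN1-SBP; 0% = protein with vehicle and 100% = wells lacking protein.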 Conditions: inhibitors/quenchers counterscreen, at 6.75 µM, active compounds read high. In general terms: The purpose of a counterscreen is to sort out artefacts and off-target activity.
For `Cc1cc(NC(=O)CSCC(=O)NC(C)c2ccccc2)no1` (stereo not given), the inhibition (as a rule, the change of the read-out against control, counted positive when it falls) is 0.79% (inactive).

Regarding `CCOC(=O)N1CCN(C(=O)C2CCCN(c3ncnc4c3sc3cccc(F)c34)C2)CC1` (stereo not given), the inhibition is 0.85% (inactive).

Take `Cc1cc2ccccc2n1CCNC(=O)COc1ccc2ccccc2c1`: the inhibition is 0.81% (inactive).

Consider `CSc1ncnc2c1ncn2CC(=O)C1CCC2C3CCC4=CC(=O)CCC4(C)C3CCC12C` (stereo not given), for which the inhibition was 0.43% (inactive).

With `C[C@@H]1CN([C@H](C)CO)S(=O)(=O)c2ccc(C#C[C@@H](C)O)cc2O[C@@H]1CN(C)Cc1ccc(-c2ccccc2)cc1`, the inhibition is -1.52% (inactive).

For `NS(=O)(=O)c1ccc(CCNC(=O)Nc2ccc(Cl)cc2)cc1`, the inhibition is 2.08% (inactive).

As for `C#CCOCCOCCOCCNc1nc(N2CCN(C(=O)C(Cc3ccc(O)cc3)n3cc(C(N)CC(C)C)nn3)CC2)nc(N2CCN(C(=O)C(Cc3ccc(O)cc3)n3cc(C(N)C(C)CC)nn3)CC2)n1` (stereo not given), the inhibition is -1.04% (inactive).

For `Cc1c(CC(=O)N2CCN(C(=O)C3COc4ccccc4O3)CC2)c(=O)oc2c(O)c(O)ccc12` (stereo not given), the inhibition is 21.4% (active).

For `COCCNC(=O)Nc1ccc2nc(-c3ccco3)c(-c3ccco3)nc2c1`, the inhibition is 15.8% (active).

With `CC(C)CNS(=O)(=O)c1ccc(C(=O)Nc2ccc3c(c2)OCO3)cc1`, the inhibition is -1.46% (inactive).

On to `O=C(c1cn(-c2ccccc2)nc1-c1cc2ccccc2oc1=O)N1CCOCC1`, for which the inhibition was -1.57% (inactive).

`O=C(Nc1ccc(S(=O)(=O)Nc2ncccn2)cc1)c1cncc(Br)c1`: the inhibition was 0.85% (inactive).

In the case of `Cc1ccc(C(NC(=O)C2CCN(CCOc3ccc(Cl)cc3Cl)CC2)c2ccccn2)cc1` (stereo not given), the inhibition is -1.38% (inactive).

Take `O=C(CC1SCCNC1=O)Nc1ccc(Cl)cc1` (stereo not given): the inhibition is 0.84% (inactive).

For the compound `O=C(NNc1c2ccccc2nc2ccccc12)c1cc2ccccc2cc1O`, the inhibition is 2.7% (inactive).

With `CN(C)c1ccc(N/C=C/C(=O)C(F)(F)F)cc1`, the inhibition is 0.06% (inactive).

Take `O=C(Nc1ccc(OC(F)(F)F)cc1)c1ccc2c(c1)no[n+]2[O-]`: the inhibition was 0.62% (inactive).

Regarding `CCOC(=O)N1CCC(c2cc(=O)n(-c3ccccc3)[nH]2)CC1`, the inhibition is -3.53% (inactive).

`COc1cc(C(=S)N2CCOCC2)ccc1O`: the inhibition is -0.21% (inactive).

As to `NC1=CC(=O)C(=O)c2cccnc21`, the inhibition is 8.89% (active).

In the case of `O=c1cc(CO)oc(CN2CCC(Cc3ccccc3)CC2)c1O`, the inhibition is 0.68% (inactive).

Take `C=C1c2c(Cl)ccc(O)c2C(O)=C2C(=O)[C@]3(O)C(O)=C(C(N)=O)C(=O)[C@@H](N(C)C)[C@@H]3[C@@H](O)C12` (stereo not given in full): the inhibition is 14.2% (active).

As for `Nc1nc2n(n1)C(c1ccco1)CC(c1ccc(Cl)c(Cl)c1)N2` (stereo not given), the inhibition is -3.07% (inactive).

`CCOc1ccc(-n2c(SCC(=O)NC3CCS(=O)(=O)C3)nnc2-c2cccnc2)cc1` (stereo not given): the inhibition is -0.86% (inactive).

For the compound `C=CCn1cc(C(=O)NCc2ccc(Cl)cc2)c(=O)c2cc(S(=O)(=O)N(CC)CC)ccc21`, the inhibition is -0.53% (inactive).

For `CC(=O)NC(c1cccs1)c1cc(Br)c2cccnc2c1O` (stereo not given), the inhibition was 4.24% (inactive).

Regarding `Cc1ccccc1C(=O)N1CCC(C(=O)Nc2ccc(S(=O)(=O)N(C)C(C)C)cc2)CC1`, the inhibition was 0.2% (inactive).

On to `CC(OC(=O)c1ccccc1NCCO)C(=O)Nc1ccnn1C(C)C` (stereo not given), for which the inhibition is 0.13% (inactive).

Turning to `OC[C@@H]1CN(Cc2ccc(Cl)cc2)C[C@H](n2cnc3c(NCc4ccncc4)ncnc32)O1`, the inhibition is 0.89% (inactive).

`Oc1c(CN2CCN(c3ccc(F)cc3)CC2)cc(Cl)c2cccnc12`: the inhibition was 1.29% (inactive).

On to `O=c1ccc2c(-c3ccccc3S(=O)(=O)O)c3ccc(O)c(O)c3oc-2c1O`, for which the inhibition is 60.6% (active).

Regarding `O=C(COc1ccc(S(=O)(=O)NCCc2ccccc2)cc1)N1CCCC1`, the inhibition is -1.34% (inactive).

Take `CC(=O)Nc1ccc(CN2CCC(Oc3ccc(C(=O)N4CCCC4)cc3)CC2)cc1`: the inhibition is -0.82% (inactive).

For `CCc1ccc(CN(C)C(C)C(=O)Nc2ccc(S(=O)(=O)N3CCCC3)cc2)cc1` (stereo not given), the inhibition is -0.29% (inactive).

`CC(CCO)Nc1nc2c([nH]1)c(=O)n(C)c(=O)n2C` (stereo not given): the inhibition is -2.15% (inactive).

`CCOc1ccc(CNC(=O)C2CCCN(c3nnc(C)c4c(C)n(-c5ccccc5)nc34)C2)cc1` (stereo not given): the inhibition was -0.63% (inactive).

Turning to `Cc1nn(-c2ncc(C(F)(F)F)cc2Cl)c(=O)n1-c1ccccc1`, the inhibition is -0.58% (inactive).

In the case of `CCc1cc2c(N3CCN(c4nnc(CC)s4)CC3)ncnc2s1`, the inhibition was -3.38% (inactive).

With `CN(C(=O)c1ccc(NC(=O)Cc2cccc(NC(=O)C3CCN(C(=O)c4ccccc4)CC3)c2)cc1)C1CC1`, the inhibition was -0.72% (inactive).

For the compound `C=CCn1c2ccccc2c2nnc(SCc3[nH]c(=O)[nH]c3C(=O)CCCCC(=O)OCC)nc21`, the inhibition is 0.3% (inactive).

In the case of `CN(Cc1c(F)cccc1Cl)C(=O)CNC(=O)c1ccc2c(c1)OCO2`, the inhibition is 0% (inactive).

Regarding `Oc1cccc2cc(-c3ccncc3)cnc12`, the inhibition was 11.6% (active).

On to `CCOC(=O)CN(C(=O)COc1nc(C)cc(C)c1C#N)c1ccc(Cl)cc1`, for which the inhibition is -1.77% (inactive).

With `CCCn1c(N)c(C(=O)CSc2nnc(-c3cccnc3)n2-c2ccc(C)cc2C)c(=O)[nH]c1=O`, the inhibition is -2.86% (inactive).

Regarding `COc1ccc(CNC(=O)c2cc(C(=O)C3CC3)c[nH]2)cc1`, the inhibition was 0% (inactive).

`Cc1ccc(-n2c(SCC(=O)NCc3ccc4c(c3)OCO4)nnc2-c2cccnc2)c(C)c1`: the inhibition is 0.57% (inactive).

As to `COC(=O)c1ccc(COC(=O)C2CCN(S(=O)(=O)c3c(Cl)cccc3Cl)CC2)o1`, the inhibition was 1.86% (inactive).

In the case of `O=c1c2c(nc3n1CCCCC3)sc1c(O)cccc12`, the inhibition is 0.41% (inactive).

Turning to `CN(CC(=O)Nc1ccc(F)cc1)CC(=O)Nc1ccc(Cl)c(S(=O)(=O)N2CCOCC2)c1`, the inhibition was -1.92% (inactive).

As for `Cc1cccc(N(C)C(=O)CN2C(=O)COc3ccc(S(=O)(=O)N4CCCCCC4)cc32)c1`, the inhibition is -2.16% (inactive).

For the compound `Cc1ccccc1CN1C[C@@H]2C[C@@H](c3ccc4nsnc4c3)N3CCC[C@@]23C1=O`, the inhibition is 0.34% (inactive).

Take `O=C(CNCc1ccco1)Nc1cc(S(=O)(=O)N2CCOCC2)ccc1N1CCCC1`: the inhibition is 2.49% (inactive).

For the compound `CCOC(=O)N1CCN(C(=O)C2CCN(c3ncnc4c3sc3cccc(F)c34)CC2)CC1`, the inhibition is 1.39% (inactive).

Consider `Nc1cc(=O)c2[nH]cnc2[nH]1`, for which the inhibition was 0.27% (inactive).

As to `CCOc1ccc(S(=O)(=O)N2CCCCC2)cc1NC(=O)CN1CCCC1c1cccs1` (stereo not given), the inhibition is -2.43% (inactive).
